According to the supplement of paper PMC11219838:

How the values were obtained:
Details in all cases: 60 µM; 5 days; temperature: 20 °C
[1] = tested on: Meloidogyne hapla J2; test: proportion of mobile M. hapla J2 relative to DMSO control (fraction of DMSO control); higher = more viable, less nematicidal, active = 0.7 or less
In short: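 About 25 M. hapla J2 were placed in each well of a 96-well plate in distilled water, and compound was pinned in to a final 60 µM with 0.6% v/v DMSO. The sealed plates were shaken at 200 rpm at 20 °C for 5 days, after which 2 µL of 1 M NaOH went into each well. Mobility was then scored under the microscope and divided by the mean value from DMSO-only wells on the same plate. Each plate held eight such DMSO wells, and two biological replicates were averaged.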

[2] = tested on: Caenorhabditis elegans dauer (daf-2(e1370)); test: proportion of mobile C. elegans dauer larvae relative to DMSO control (fraction of DMSO control); higher = more viable, less nematicidal, active = 0.63 or less; extreme values may be limits of the assay
In short: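 The proportion of mobile worms, relative to DMSO wells, was scored by dissection microscope and averaged over two biological replicates. Worms were C. elegans dauers, about 20 per well in liquid NGM in 96-well plates, generated from synchronized larvae on MYOB plates with E. coli OP50 at 25 °C for 48 h. They were treated with compound pinned to 60 µM final (0.6% v/v DMSO) and kept in sealed plates shaken at 200 rpm for 5 days at 20 °C.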

[3] = tested on: Ditylenchus dipsaci; test: proportion of mobile D. dipsaci (mixed stage) relative to DMSO control (fraction of DMSO control); higher = more viable, less nematicidal, active = 0.86 or less; extreme values may be limits of the assay
In short: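 Ditylenchus dipsaci nematodes were cultured on pea plants in Gamborg B-5 agar, then extracted into water through a filter funnel, and roughly 20 worms in distilled water were placed in each well of a 96-well plate. Compound was pinned in to a final concentration of 60 µM (0.6% v/v DMSO), and the sealed plates were shaken at 200 rpm for 5 days at 20 °C. Mobile worms were counted under the microscope after 2 µL of 1 M NaOH was added. Mobility is given relative to DMSO controls as the mean of two biological replicates.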

COc1nc2ccc(C)cc2cc1-c1noc(-c2ccncc2)n1
inactive: proportion of mobile M. hapla J2 [1] 0.849 | proportion of mobile C. elegans dauer larvae [2] 1 | proportion of mobile D. dipsaci [3] 1

Cc1cc(OCc2nc(-c3ccncc3)no2)cc(C)c1Br
inactive: proportion of mobile M. hapla J2 [1] 1.03 | proportion of mobile C. elegans dauer larvae [2] 1 | proportion of mobile D. dipsaci [3] 1

COc1ccccc1-c1nnc(SCC(=O)OCc2ccccc2)o1
inactive: proportion of mobile M. hapla J2 [1] 0.978 | proportion of mobile C. elegans dauer larvae [2] 1 | proportion of mobile D. dipsaci [3] 1

Cc1ccc(OCc2nc(-c3ccc(Cl)cc3)no2)cc1
inactive: proportion of mobile M. hapla J2 [1] 0.901 | proportion of mobile C. elegans dauer larvae [2] 1 | proportion of mobile D. dipsaci [3] 1

Clc1ccc(CSc2nnc(-c3ccccn3)o2)cc1
inactive: proportion of mobile M. hapla J2 [1] 0.835 | proportion of mobile C. elegans dauer larvae [2] 1 | proportion of mobile D. dipsaci [3] 1

COc1cccc(-c2noc(CSc3ccc(Cl)cc3)n2)c1
inactive: proportion of mobile M. hapla J2 [1] 1.03 | proportion of mobile C. elegans dauer larvae [2] 1 | proportion of mobile D. dipsaci [3] 1

Cc1ccc(OCc2nc(-c3cccnc3)no2)cc1C
inactive: proportion of mobile M. hapla J2 [1] 1.02 | proportion of mobile C. elegans dauer larvae [2] 1 | proportion of mobile D. dipsaci [3] 1

Cc1cccc(-c2nnc(SCC(=O)Nc3ccccc3F)o2)c1
inactive: proportion of mobile M. hapla J2 [1] 0.753 | proportion of mobile C. elegans dauer larvae [2] 1 | proportion of mobile D. dipsaci [3] 1

CCOc1nc(-c2ccc(C)cc2)ccc1-c1noc(-c2ccncc2)n1
inactive: proportion of mobile M. hapla J2 [1] 0.901 | proportion of mobile C. elegans dauer larvae [2] 1 | proportion of mobile D. dipsaci [3] 1

Fc1ccc(-c2noc(-c3ccc(Cl)cc3)n2)cc1
inactive: proportion of mobile M. hapla J2 [1] 1.03 | proportion of mobile C. elegans dauer larvae [2] 1 | proportion of mobile D. dipsaci [3] 1

Cc1cc(Cl)ccc1NC(=O)CSc1nnc(-c2ccncc2)o1
inactive: proportion of mobile M. hapla J2 [1] 0.974 | proportion of mobile C. elegans dauer larvae [2] 1 | proportion of mobile D. dipsaci [3] 1

O=C(CSc1nnc(-c2ccccc2)o1)Nc1ccccc1F
inactive: proportion of mobile M. hapla J2 [1] 0.85 | proportion of mobile C. elegans dauer larvae [2] 1 | proportion of mobile D. dipsaci [3] 1

Cc1ccc(-c2noc(COc3ccccc3C)n2)cc1
inactive: proportion of mobile M. hapla J2 [1] 1.01 | proportion of mobile C. elegans dauer larvae [2] 1 | proportion of mobile D. dipsaci [3] 1
